UDG counterscr: blocks uracil-DNA glycosylase in AID counter-screen | FRET deamination/UDG coupled assay, UDG read, 4 h | Potency, µM (top dose mostly 115 µM), without a hit: top-dose activity change, negative = inhibition, usual class: inhibitors | actives 0.14% (n = 91,000); note: nearly all actives have a fitted effect of over 65% in size
AID inh: activation induced cytidine deaminase inhibition; Q9GZX7; Potency, µM (series often up to 115 µM), actives largely listed as inhibitors; AID deamination FRET fluorescence, UDG-coupled, 4 h; actives 0.32% (n = 91,000); AID 1347428; note: nearly all actives have a fitted effect of over 25% in size
Target sequence (Q9GZX7 whole entry, looked up): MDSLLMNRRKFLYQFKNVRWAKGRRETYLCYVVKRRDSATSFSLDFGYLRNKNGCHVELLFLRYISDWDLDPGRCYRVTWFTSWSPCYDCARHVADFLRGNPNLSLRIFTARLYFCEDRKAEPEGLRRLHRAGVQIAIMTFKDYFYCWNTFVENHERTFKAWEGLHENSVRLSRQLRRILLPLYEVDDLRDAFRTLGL
* hit, by the source's call; i = inactive; ? = inconclusive; [ ] = dose if it differs, or a comment. Rows were chosen to be rich in hits. Some 0.4% of all compounds tested hit in one or more screens of this group. Calls come from the whole dose curve; as a rule, active = well fitted curve in the direction sought with a large enough effect; inconclusive = small, poorly fitted or top-dose-only effect, or another doubt; inactive = no such curve, though single readings can be large; an effect the other way counts as inactive or inconclusive. % is set by controls: 0 for no effect and ±100 for the full control effect; potency is the fitted concentration of half-maximal effect.

SMILES | UDG counterscr | AID inh
Cc1cccc(Cn2c(-c3ccccc3)nc3ccccc32)c1 | -19.5%[57.5 µM] | ?
Cc1oc2cc(OC(=O)c3ccco3)ccc2c(=O)c1-c1ccc(Br)cc1 | -2.0% | i
COc1ccc(NC(C)c2nnc(-c3cccs3)o2)c(OC)c1 (configuration not stated) | -0.7% | i
Cc1ccc(Cc2nc3ccccc3nc2SCC(=O)N2CCC(C)CC2)cc1 | -12.2% | ?
Oc1ccc2cccc(O)c2c1 | -5.1% | i
NC(=O)COc1ccc(C2CC(=O)Nc3nc(N4CCCCC4)sc32)cc1 (configuration not stated) | -14.5% | 22.4µM*
CCn1c(CN(Cc2ccccc2)Cc2ccccc2)nc2c1c(=O)[nH]c(=O)n2C | -1.8% | i
OCCNc1nc(Nc2cccc(Cl)c2)nc2nccnc12 | 1.3% | 79.4µM*
Cc1ccc(-c2cccc(N)c2)cc1 | 5.8% | i
O/N=C\c1ccc(OCc2ccccc2Cl)cc1 | -5.2% | i
Clc1cccc(-n2cc(-c3ccccc3)c3c(NC4CCCC4)ncnc32)c1 | -1.2%[57.5 µM] | ?
CCOc1ccc(-n2c(SCc3nc(-c4ccc(OC)cc4)no3)nnc2-c2ccncc2)cc1 | 79.4µM* | ?
O=C(NCCc1ccccc1Cl)c1sc2ncccc2c1-n1cccc1 | -1.4% | 35.5µM*
Cc1ccc(-n2c(SCc3nc(-c4ccccc4C)no3)nnc2-c2ccncc2)cc1C | ? | 31.6µM*
Cc1cccc(/C=C/c2ccc3ccccc3n2)c1 | -14.2% | i
CCCCCNc1c2c(nc3ccccc13)CC(C)(C)CC2=O | -16.5% | i
NCC(O)c1ccc(O)c(O)c1 (configuration not stated) | -1.7% | i
COc1cc(C(=O)Nc2ccc(OCc3cc(=O)n4cccc(C)c4n3)cc2)cc(OC)c1OC | -2.5% | 22.4µM*
CCOc1ccc(CCNC(=O)c2cc3c(-c4ccc(OC)c(OC)c4)nn(C)c3s2)cc1OCC | 79.4µM* | ?
Cc1cccc(-c2nc(CN3CCCC(C(=O)N4CCN(c5cc(Cl)ccc5C)CC4)C3)c(C)o2)c1 (configuration not stated) | 89.1µM* | ?
CCc1ccc(NC(=O)CSc2nc(C)c(C(=O)Nc3ccc(Cl)cc3)c(-c3ccc(OC)cc3)c2C#N)cc1 | 89.1µM* | ?
OCCNc1nc(Nc2ccc(Cl)c(Cl)c2)nc2nccnc12 | -3.7% | 35.5µM*
CS(=O)(=O)Cc1ccc(CNCc2ccccc2Cl)cc1 | 15.8µM* | i
O=C(NCc1cccs1)c1ccc2c(=O)n3nc(Nc4ccccc4)sc3nc2c1 | 0.1% | i
CCN(CC)S(=O)(=O)c1ccc(C)c(NC(=S)N(c2ccccc2)C(C)C)c1 | 8.9% | i
SMILES | UDG counterscr | AID inh
Cc1ccc(S(=O)(=O)C(CNC(=O)COc2ccccc2)c2cccs2)cc1 (configuration not stated) | -27.8% | 44.7µM*
CNC(c1ccccc1)c1ccc(F)cc1 (configuration not stated) | -3.3% | i
CC(Sc1nnc(-c2cccs2)n1C1CC1)C(=O)N1CCc2ccccc2C1 (configuration not stated) | -3.9% | i
COc1ccc(N2CCN(C(=O)C3CCN(Cc4nc(-c5ccc(Cl)cc5)oc4C)CC3)CC2)cc1 | -7.5% | i
COc1ccc(CNCCC(c2ccc(C)cc2)c2ccco2)cc1 (configuration not stated) | -4.2% | i
CC(C)(C)OC(=O)N1CCC(c2c(C(=O)N3CCC(c4ccccc4)C3)cnn2-c2ccc(Cl)cc2)CC1 (configuration not stated) | ? | 39.8µM*
N#CCCN1CCN(c2ccc(NS(=O)(=O)c3ccc(F)cc3Cl)c(C(=O)O)c2)CC1 | -7.6% | i
COC(=O)c1cc(-c2ccc(F)cc2)nc2onc(-c3ccccc3)c12 | -3.0% | i
O=C(COC(=O)c1cc(=O)c2ccccc2o1)NC1CC1 | 9.4% | i

Screening data as filed in PubChem.
